# Values of other authors, collected in PubChem BioAssay AID977610.
# Screen size: about 3,600 compounds; about 3,600 (100%) were called active. The limit is not given here; nearly all actives have Ki up to about 18000 µM. The set was probably picked from earlier hits. The list shows a part of the results. Numbered stars: 1 amine (or outer) side, 2 acyl side, 3 side chain; on linkers, the order of the positions; unused ones are H or OH. Where a SMILES comes first, the peptide text is derived from it. Square brackets hold non-standard residues; d marks the D form. Residues, ends and D or L forms follow the SMILES beside them. Peptide text beside a SMILES is read from it. [ ]: non-standard residue; d: D form. X2 = O=C([C@H](Cc1ccc(O[P+](O)(O)O)cc1)N[*:1])[*:2]; Orn(CH(NH2)2) = NC(N)NCCC[C@H](N)C(=O)O
# Assay: PubChem AID 977610
# Settings: PDB protein-ligand complexes, literature Ki
molecule,measurement,setting,value
C[C@@H]1N[C@@H](c2cn(-c3ccccc3)nn2)[C@H](O)[C@@H]1O,Ki,"protein: Alpha-L-fucosidase Fuc2970, PDB entry 4pee",0.0048 µM (active)
NCCCC[C@H](N[C@@H](CCc1ccccc1)C(=O)O)C(=O)N1CC=C[C@H]1C(=O)O,Ki,"protein: human somatic angiontensin-I converting enzyme N domain, PDB entry 2c6n",0.131 µM (active)
N[C@@H](CCc1ccccc1)[P+](O)(O)C[C@@H](Cc1ccccc1)C(O)O,Ki,"protein: Aminopeptidase N, PDB entry 4qme",0.302 µM (active)
N[C@@H](CCc1cccnc1)[P+](O)(O)C[C@@H](Cc1ccccc1)C(=O)O,Ki,"protein: Aminopeptidase N, PDB entry 4qir",0.112 µM (active)
NCc1ccc(C[C@H](C[P+](O)(O)[C@@H](N)CCc2ccccc2)C(=O)O)cc1,Ki,"protein: Aminopeptidase N, PDB entry 4qhp",0.009 µM (active)
NCc1cccc(C[C@H](C[P+](O)(O)[C@@H](N)CCc2ccccc2)C(=O)O)c1,Ki,"protein: Aminopeptidase N, PDB entry 4quo",0.012 µM (active)
Cc1ccc(-c2cnc([C@@H](O)CCCCCCc3ccccc3)o2)nc1,Ki,"protein: Fatty-acid amide hydrolase 1 (L192F, F194Y, A377T, S435N, I491V, V495M mutation), PDB entry 4j5p",0.012 µM (active)
O=C(O)c1cccc(-c2cnc([C@@H](O)CCc3ccc(-c4ccccc4)cc3)o2)n1,Ki,"protein: Humanized Variant of Fatty Acid Amide Hydrolase (L192F, F194Y, A377T, S435N, I491V, V495M), PDB entry 3k83",0.022 µM (active)
O=C(O)c1cccc(-c2cnc([C@@H](O)CCCCCCc3ccccc3)o2)n1,Ki,"protein: Humanized Variant of Fatty Acid Amide Hydrolase (L192F, F194Y, A377T, S435N, I491V, V495M), PDB entry 3k7f",0.02 µM (active)
O=C1CC(NC(=O)c2c(Cl)cccc2Cl)=CC=N1,Ki,"protein: Non-receptor tyrosine-protein kinase TYK2 (D1023N mutation), PDB entry 4gfo",0.24 µM (active)
same,Ki,"protein: Tyrosine-protein kinase JAK2, PDB entry 4gfm",0.06 µM (active)
CC(=O)N[C@@H](CCCNC(N)N)C(=O)N[C@@H](Cc1c[nH]c2ccccc12)C(=O)N[C@H]1CCCCCCCNC(=O)[C@@H]2CCCN2C(=O)[C@H](CCCNC(N)N)NC(=O)[C@H](C)NC(=O)[C@@H]2CCCN2C(=O)[C@H](Cc2ccccc2)NC1=O,Ki,"protein: Menin, PDB entry 4i80",0.0238 µM (active)
Oc1ccc(Br)cc1/C=C/S(O)(O)O,Ki,"protein: CARBONIC ANHYDRASE 2, PDB entry 4bcw",100 µM (active)
CC(C)C[C@@H](N)[C@H](O)C(=O)N[C@H](C(=O)N[C@H](C(=O)N[C@@H](CC(=O)O)C(=O)O)C(C)C)C(C)C,Ki,"protein: Glutamyl aminopeptidase, PDB entry 4kx8",0.074 µM (active)
O=[N+]([O-])c1ccc2n[nH]nc2c1,Ki,"protein: KEMP ELIMINASE HG3.17 (V6I, Q37K, K50Q, G82A, M84C, S89N, Q90F, T105I, A125T, T142N, T208M, S265T, F267M, W275A, R276F,, PDB entry 4bs0",2 µM (active)
CSCC[C@H](NC(=O)[C@H](CO)NC(=O)[C@H](CCC(N)=O)NC(=O)[C@H](CCCN=C(N)N)NC(=O)[C@H](CS)NC(=O)[C@@H](N)[C@@H](C)O)C(=O)N[C@@H](CS)C(=O)N[C@H](C(=O)N[C@@H](C)C(=O)N[C@@H](CCCN=C(N)N)C(=O)O)[C@@H](C)O (tested in a mixture with another compound) (H-TCRQSMCTAR-OH),Ki,"protein: urokinase-type plasminogen activator (uPA), PDB entry 4mnv",11.6 µM (active)
H-RWQDTRL-OH,Ki,"protein: CFTR Associated Ligand (CAL) PDZ domain, PDB entry 4k75",56.2 µM (active)
H-SRWQTSII-OH,Ki,"protein: CFTR Associated Ligand (CAL) PDZ domain, PDB entry 4k6y",14.8 µM (active)
CNc1nc2c(CC[C@H]3O[C@@H](OC)[C@H](O)[C@@H]3OC)c3nc(N)[nH]c(=O)c3cc2[nH]1,Ki,"protein: tRNA guanine transglycosylase (TGT), PDB entry 4kwo",0.353 µM (active)
Cc1nnc(CNCCN2C(O)c3cccc4c(N(C)C)ccc(c34)C2O)s1 (stereo not drawn),Ki,"protein: insect beta-N-acetyl-D-hexosaminidase OfHex1, PDB entry 3wmc",0.31 µM (active)
Cc1nnc(CNCCN2C(O)c3cccc4cccc(c34)C2O)s1 (stereo not drawn),Ki,"protein: insect beta-N-acetyl-D-hexosaminidase OfHex1, PDB entry 3wmb",4.28 µM (active)
CC(=O)N[C@@H](Cc1ccc(O[P+](O)(O)O)cc1)C(=O)N[C@H](C(=O)N1CCC[C@H]1C(=O)N[C@@H](CCC(=O)O)C(=O)N1CCC[C@H]1C(N)=O)[C@@H](C)O (Ac-[X2]TPEP-NH2),Ki,"protein: E3 ubiquitin-protein ligase CBL, PDB entry 4gpl",1.3 µM (active)
C=C1CS[C@H]([C@H](N)C(=O)O)N=C1C(=O)O,Ki,"protein: AmpC Beta-Lactamase, PDB entry 4okp",2000 µM (active)
N[C@H](C(=O)O)[C@@H]1N=C(C(=O)O)CCS1,Ki,"protein: AmpC Beta-Lactamase, PDB entry 4old",2000 µM (active)
Cc1ccc(NC(=O)c2cccc(C(F)(F)F)c2)cc1-c1ccc2nc(NC3CC3)ncc2c1,Ki,"protein: Mitogen-activated protein kinase 1 (Q103A, C164L mutation), PDB entry 4i5h",0.002 µM (active)
Cc1cccc(Nc2cc(S(O)(O)O)c(N)c3c2C(=O)c2ccccc2C3=O)c1,Ki,"protein: ecto-nucleoside triphosphate diphosphohydrolase 2, RnNTPDase2, PDB entry 4cd1",12.8 µM (active)
CCCCCC(=O)O[C@@H](CO)CO[P+](O)(O)OCC[N+](C)(C)C,Ki,"protein: Avermectin-sensitive glutamate-gated chloride channel GluCl alpha, PDB entry 4tnw",167 µM (active)
Nc1ncnc2c(CN3C[C@H](CSCC[C@H](N)C(=O)O)[C@@H](O)C3)c[nH]c12,Ki,"protein: 5'-methylthioadenosine/S-adenosylhomocysteine nucleosidase, PDB entry 4f3k",6.9e-05 µM (active)
Nc1ncnc2c([C@@H]3N[C@H](CO)[C@@H](O)[C@H]3O)c[nH]c12,Ki,"protein: Inosine-adenosine-guanosine-nucleoside hydrolase, PDB entry 4i72",0.0009 µM (active)
Nc1ncnc2c(CN3C[C@H](O)[C@H](O)[C@H]3CO)c[nH]c12,Ki,"protein: Inosine-adenosine-guanosine-nucleoside hydrolase, PDB entry 4i71",0.018 µM (active)
O=c1[nH]cnc2c(CN3C[C@H](O)[C@H](O)[C@H]3CO)csc12,Ki,"protein: Inosine-adenosine-guanosine-nucleoside hydrolase, PDB entry 4i73",0.19 µM (active)
same,Ki,"protein: Inosine-adenosine-guanosine-nucleoside hydrolase, PDB entry 4i74",0.19 µM (active)
CSCC[C@H](NC(=O)[C@H](C)N)C(=O)N[C@@H](CCCNC(N)N)C(=O)N[C@H](C(=O)O)C(C)C (H-AM[Orn(CH(NH2)2)]V-OH),Ki,"protein: E3 ubiquitin-protein ligase XIAP (C202A, C213G mutation), PDB entry 4j48",2.41 µM (active)
